The panel holds about 79,000 compounds, 15% with a hit somewhere; the sample as a whole holds those more often. A number with no mark means an inactive call. The source made the active and inactive calls. Rule as the data show it: active = growth inhibition above about 70%; inactive = the rest.
Assays:
[1] = NCI Yeast Anticancer Drug Screen. Data for the rad50 strain (AID 155);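 also: 0% = growth of vehicle-only cultures of the same strain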; conditions: S. cerevisiae rad50 strain growth inhibition, hits give high values
Outline: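 Compounds were tested on a yeast strain with an engineered DNA damage repair alteration; the reported value is growth inhibition normalised to vehicle treatment.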

[2] = NCI Yeast Anticancer Drug Screen. Data for the mec2-1 strain (AID 157); conditions: S. cerevisiae mec2-1 strain, hits give high values
Outline: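 Growth inhibition is read against vehicle-treated controls after compound exposure of the mec2-1 yeast strain, which is defective in DNA damage repair or cell cycle control.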

[3] = NCI Yeast Anticancer Drug Screen. Data for the sgs1 mgt1 strain (AID 161);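 also: 0% = growth of cultures given vehicle only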; conditions: S. cerevisiae sgs1 mgt1 strain, hits give high values
Outline: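 Yeast cells carrying a defined DNA-repair defect were exposed to test compounds. Growth inhibition was measured relative to vehicle-treated controls.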

[4] = NCI Yeast Anticancer Drug Screen. Data for the cln2 rad14 strain (AID 165);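 also: 0% = growth equal to vehicle treated cultures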; conditions: S. cerevisiae cln2 rad14 strain, hits give high values
Outline: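 Growth inhibition, relative to vehicle-treated controls, is the read-out. The test organism is a yeast strain with defined genetic alterations, cln2 rad14.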

[5] = NCI Yeast Anticancer Drug Screen. Data for the bub3 strain (AID 167); conditions: S. cerevisiae bub3 mutant strain, hits give high values
Outline: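 Growth of a checkpoint-deficient yeast mutant is measured after compound exposure. Values represent inhibition relative to vehicle.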

[6] = NCI Yeast Anticancer Drug Screen. Data for the mlh1 rad18 strain (AID 175); conditions: S. cerevisiae mlh1 rad18 strain growth inhibition, hits give high values
Outline: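 Cells of a genetically altered yeast strain, deficient in DNA damage repair, were treated with compound. Their growth was then compared with that of vehicle-treated cultures to give inhibition.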

[7] = at 5.0 µM (retest, dose inferred, filed as 0.5)
[8] = at 50.0 µM (retest, dose inferred, filed as 5.0)

Structure (SMILES)	growth inhibition [1, 7]	growth inhibition [1, 8]	growth inhibition ([1]; at 50.0 µM)	growth inhibition [2, 7]	growth inhibition [2, 8]	growth inhibition ([2]; at 50.0 µM)	growth inhibition [3, 7]	growth inhibition [3, 8]	growth inhibition ([3]; at 50.0 µM)	growth inhibition [4, 7]	growth inhibition [4, 8]	growth inhibition ([4]; at 50.0 µM)	growth inhibition [5, 7]	growth inhibition [5, 8]	growth inhibition ([5]; at 50.0 µM)	growth inhibition [6, 7]	growth inhibition [6, 8]	growth inhibition ([6]; at 50.0 µM)
CCCCCCCCCCCCCCCCSC(=NCC)NCC	99% (active)	99% (active)	99.3% (active)	67%	99% (active)	99.7% (active)	98% (active)	100% (active)	99.6% (active)	23%	99% (active)	98.3% (active)	81% (active)	99% (active)	99.5% (active)	98% (active)	99% (active)	99.3% (active)
CCCCCCN(CCCCCC)CCCNc1nccc2ccccc12	4%	62%	78.5% (active)	-4%	14%	36.5%	2%	88% (active)	56.9%	-4%	13%	56.5%	5%	72% (active)	84% (active)	10%	64%	77% (active)
CCCCCCCCCCCC[n+]1ccc2ccccc2c1	97% (active)	99% (active)	99.6% (active)	99% (active)	100% (active)	99.7% (active)	98% (active)	99% (active)	99.2% (active)	98% (active)	100% (active)	98.1% (active)	99% (active)	99% (active)	99.5% (active)	98% (active)	100% (active)	99.5% (active)
C[C@@]1(CO)[C@H](O)CC[C@@]2(C)[C@H]1CC[C@H]1C[C@@H]3C[C@@]12CC[C@@]3(O)COC(=O)CN	0%	65%	97.3% (active)	-1%	98% (active)	57.1%	-1%	46%	61.6%	-12%	49%	22.9%	11%	33%	91.7% (active)	6%	97% (active)	93.8% (active)
C[n+]1ccccc1C[n+]1ccccc1	4%	28%	67.4%	5%	17%	36.1%	1%	35%	66.8%	6%	14%	-10.1%	2%	20%	26.2%	15%	17%	53.9%
O=C(c1ccccc1)c1cc2ccccc2oc1=O	1%	71% (active)	63.1%	5%	35%	13.3%	1%	63%	60.5%	4%	52%	37.8%	-6%	61%	10.8%	9%	81% (active)	79% (active)
Cc1nc([N+](=O)[O-])c(Sc2nncc(-c3ccccc3)n2)n1C	8%	34%	97.3% (active)	4%	38%	97.5% (active)	7%	28%	95% (active)	-5%	9%	93% (active)	1%	21%	97.6% (active)	8%	43%	97.5% (active)
Cc1ccc(Nc2ccc(O)c3c2C(=O)c2c(O)ccc(Nc4ccc(C)cc4)c2C3=O)cc1	5%	4%	10.3%	1%	-1%	7.15%	12%	14%	12.8%	0%	-1%	72.5% (active)	-2%	-5%	-3.8%	-2%	-65%	17.4%
CN(C)c1ccc(/C=C/c2cc[n+](C)c(/C=C/c3ccc(N(C)C)cc3)c2)cc1	98% (active)	96% (active)	91% (active)	100% (active)	95% (active)	93.3% (active)	98% (active)	93% (active)	93.2% (active)	99% (active)	97% (active)	92.8% (active)	96% (active)	95% (active)	91.8% (active)	100% (active)	96% (active)	91% (active)
N#CCc1cccc2ccccc12	3%	6%	13.7%	1%	10%	-16.8%	0%	4%	-14.2%	-2%	3%	-17.1%	0%	-4%	-9.9%	5%	10%	5%
CC(=O)c1ccc2c(c1)CCc1ccccc1-2	2%	85% (active)	12.5%	-33%	49%	-8.9%	2%	55%	36.1%	2%	8%	52.5%	45%	89% (active)	30.4%	1%	79% (active)	15.9%
CN=C(N)N/N=C(\c1ccccc1)c1ccc(Br)cc1	11%	51%	46.4%	8%	39%	71% (active)	13%	43%	16.9%	18%	33%	12.3%	5%	63%	1.9%	10%	64%	-2.1%
CCCCCCCCCCCC[S+](C)CC(=O)[O-] (stereo not given)	20%	74% (active)	23.2%	5%	70% (active)	48.8%	-2%	78% (active)	39.5%	11%	64%	72% (active)	19%	89% (active)	27.9%	10%	41%	72.8% (active)
CN(Cc1ccccc1)c1ccc(SC#N)cc1	-2%	82% (active)	81% (active)	-4%	61%	87.5% (active)	-5%	90% (active)	79.5% (active)	-5%	-4%	24.6%	6%	80% (active)	92.7% (active)	3%	85% (active)	89% (active)
CCN(CC)c1ccc(/C=C\C(=O)c2ccc(NC(C)=O)cc2)cc1	-22%	-8%	22.8%	-14%	-21%	55.4%	-13%	-2%	52%	-11%	-10%	28.6%	-12%	-4%	76.8% (active)	-21%	-9%	52%
CCCCCCCCCCCCCCCc1ccc(C(=O)C[n+]2ccccc2)cc1	29%	96% (active)	85.8% (active)	23%	98% (active)	89.7% (active)	44%	98% (active)	87.7% (active)	22%	81% (active)	54%	28%	98% (active)	85.2% (active)	32%	97% (active)	83% (active)
S=c1[nH]c2cc(Cl)ccc2s1	-21%	64%	25.2%	-4%	90% (active)	42.2%	-6%	95% (active)	74.6% (active)	-8%	93% (active)	-2.15%	-28%	16%	-4.3%	-12%	45%	42.9%
CCOC(=O)c1c(C)[nH]c2ccc(O)cc12	6%	15%	98.3% (active)	1%	-3%	96% (active)	-13%	20%	97% (active)	-12%	-10%	94.3% (active)	-24%	5%	97.3% (active)	-6%	50%	96.9% (active)
O=[n+]1c2ccccc2n([O-])c2cc(Cl)ccc21	95% (active)	99% (active)	98.7% (active)	86% (active)	100% (active)	99.4% (active)	77% (active)	99% (active)	99.1% (active)	48%	99% (active)	96.7% (active)	95% (active)	100% (active)	98.5% (active)	94% (active)	99% (active)	99.1% (active)
NC(=Nc1nc(-c2ccccn2)cc2ccccc12)c1ccccn1	54%	70% (active)	77.2% (active)	54%	66%	67.7%	64%	72% (active)	69.2%	60%	71% (active)	68.6%	73% (active)	77% (active)	71.3% (active)	61%	69%	72.2% (active)
